This note sets out measurements from PubChem BioAssay AID2013 (Sanford-Burnham Center for Chemical Genomics, 2009).

Screen size: about 290,000 compounds; about 370 (0.13%) were called active. The entries come from a sample that favours actives as a whole. Results with a measured potency or affinity are listed apart. Values without a mark were called inactive.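 Rule for the calls: active = spots per cell inhibited over 60%, with over 100 cells counted and total cytoplasm intensity under 500,000; inconclusive = wells with under 100 cells, flagged as likely toxic; inactive = the rest.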

In this assay the target is G-protein coupled receptor 55 (Homo sapiens) (UniProt Q9Y2T6). Briefly: GPR55 antagonists blocking LPI-driven arrestin recruitment, primary screen, imaging, U2OS, beta-arrestin-GFP, LPI agonist (AID 2013).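 Note: U2OS cells stably carrying GPR55 and arrestin-GFP stimulated by 5 µM LPI near EC80; imaged beta-arrestin-GFP aggregate spots per cell after agonist stimulation; plate controls were LPI-stimulated DMSO wells for no effect and DMSO wells without LPI for full effect.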 Conditions: U2OS GPR55 beta-arrestin-GFP translocation imaging, LPI antagonism; at 10 µM; active compounds read high. A general note: Arrestin recruitment assays detect the binding of arrestin to an activated receptor.
Sequence of G-protein coupled receptor 55 (Homo sapiens) (Q9Y2T6 whole entry, looked up): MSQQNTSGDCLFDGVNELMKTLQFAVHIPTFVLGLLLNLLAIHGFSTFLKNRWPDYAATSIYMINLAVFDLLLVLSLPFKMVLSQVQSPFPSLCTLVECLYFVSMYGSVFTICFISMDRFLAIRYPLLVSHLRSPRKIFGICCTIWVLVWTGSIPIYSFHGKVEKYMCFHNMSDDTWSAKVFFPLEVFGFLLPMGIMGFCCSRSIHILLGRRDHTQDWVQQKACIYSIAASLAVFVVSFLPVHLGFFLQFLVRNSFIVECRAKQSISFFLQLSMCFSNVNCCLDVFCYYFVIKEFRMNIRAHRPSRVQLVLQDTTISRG
Regarding `O=C(O)c1ccc(C2(c3ccc(C(=O)O)cc3)OC(=O)c3ccccc32)cc1`, the inhibition (as a rule, the relative decrease from the control value, in per cent) was -10.8%.

`Cc1cc2nc(-c3ccc[nH]c3=O)n(Cc3cccc(F)c3)c2cc1C`: the inhibition is 8.3%.

On to `COc1ccc(C2CC(c3ccc(F)cc3)=NN2c2ccccc2)cc1OC` (stereo not drawn), for which the inhibition is 1.5%.

On to `Nc1nc(C23CC4CC(CC(C4)C2)C3)cs1`, for which the inhibition is 24.8%.

Turning to `O=C(Nc1ccc(F)cc1F)c1cc(-c2ccco2)nc2ccccc12`, the inhibition was 7.3%.

For the compound `COc1ccc([N+](=O)[O-])cc1N(CC(=O)NCCC1=CCCCC1)S(C)(=O)=O`, the inhibition is 0.4%.

In the case of `Cc1cccc(C)c1NC(=O)CN(C)CC(=O)Nc1cc(Cl)ccc1C#N`, the inhibition is 6.8%.

On to `c1ccc2c(-c3ccncc3)c[nH]c2c1`, for which the inhibition is -22.9%.

With `CCCN(CC1CC1)C(=O)COC(=O)c1ccc(CNS(=O)(=O)c2ccc(F)c(Cl)c2)cc1`, the inhibition was 0.7%.

Take `O=C(c1cccc(Oc2ccc([N+](=O)[O-])cc2Cl)c1)N1CCOCC1`: the inhibition is -4.4%.

On to `C/C(Cl)=C\CSc1nnc2n(N)c(=O)c3ccccc3n12`, for which the inhibition is -16.2%.

On to `CCOc1cc(CNCCO)cc(Br)c1OCc1ccc(Cl)cc1Cl`, for which the inhibition was 11.8%.

In the case of `CCCCC(C(=O)NC1CCCC1)N(C(=O)c1snc(C(N)=O)c1N)c1ccc(OCC)cc1` (stereo not drawn), the inhibition is 4.9%.

`COc1ccc(N(C(=O)c2ccncc2)S(=O)(=O)c2ccc(F)cc2)cc1`: the inhibition is -6%.

As for `CNC(=S)N(CCc1c(C)[nH]c2ccc(C)cc12)Cc1cccs1`, the inhibition is -0.9%.

As to `COc1ccc(S(=O)(=O)N2CCCOC2CNC(=O)C(=O)NCc2cccnc2)cc1` (stereo not drawn), the inhibition was 13.9%.

As to `CC(c1ccccc1C(O)c1ccccc1)N(C)C` (stereo not drawn), the inhibition was 28.9%.

Take `Cc1cccc(C)c1NC(=O)C(Cl)C(=O)c1ccccc1` (stereo not drawn): the inhibition is 2.5%.

With `CCc1nonc1NC(=O)c1oc2ccccc2c1C`, the inhibition is 10%.

As for `CC(C)(C)OC(=O)[C@H](Cc1ccccc1)NC(=O)c1nc[nH]c1C(=O)N1CCN(C(=O)OC(C)(C)C)CC1`, the inhibition is 4.7%.

Take `O=C(COc1cccc2cccnc12)N/N=C1\SCC(=O)N1CCc1ccccc1`: the inhibition is 14.1%.

In the case of `CN(C)CCN(Cc1ccccc1)c1nccc(N(C)C)c1C#N`, the inhibition was 7.4%.

Take `c1ccc(-c2ccccc2-c2nc(-c3ccncc3)no2)cc1`: the inhibition is 41.2%.

As to `O=C(NCCCN1CCN(c2ccc(F)cc2)CC1)NC12CC3CC(CC(C3)C1)C2`, the inhibition is -1.6%.

`CC1CC(C)CN(C(=O)C(C)N(C)CC(=O)Nc2ccc(Cl)cc2)C1` (stereo not drawn): the inhibition was 12.3%.

With `c1ccc(CN2CCC(Nc3nc(-c4ccccc4)nc4ccccc34)CC2)cc1`, the inhibition was 31%.

Turning to `O=C(O)c1cc(NS(=O)(=O)c2ccc(N3CCCCC3)c([N+](=O)[O-])c2)cc(C(=O)O)c1`, the inhibition was 5%.

As for `Cc1ccc(NC(=O)COC(=O)C2CC3C=CC2C3)cc1S(=O)(=O)N1CCCCC1` (stereo not drawn), the inhibition is 64.8% (active).

`O=C(OCn1ncc(Br)c(Br)c1=O)c1c(F)cccc1F`: the inhibition was -5.4%.

With `O=C1C(Cc2ccc(Br)cc2)SC(=Nc2ccccc2)N1c1ccccc1` (stereo not drawn), the inhibition is 7.8%.

For `CCc1ccccc1N(C)C(=O)CCc1nc(-c2ccc(C)cc2)no1`, the inhibition was -8.4%.

As for `O=C1NCC(c2ccccc2)C1C(=O)N/N=C/c1ccc(Cl)s1` (stereo not drawn), the inhibition is 5.1%.

In the case of `COc1ccc(NC(=O)Cc2c(Cl)cccc2Cl)cn1`, the inhibition was 9%.

Turning to `Clc1ccc(-c2nnnn2-c2ccc(Cl)cc2)cc1`, the inhibition is 7.1%.

Turning to `N#CC1=C2N=C(N)c3ccccc3N2C2=C(C(=O)CCC2)C1c1ccc(Cl)cc1` (stereo not drawn), the inhibition is 86.9%.

Regarding `Clc1ccccc1OCCCn1ccnc1`, the inhibition was -2.4%.

For `Cc1ccc(N2C(=O)CC(N(CCc3ccccc3)C(=S)Nc3ccc(N(C)C)cc3)C2=O)cc1` (stereo not drawn), the inhibition was 0.8%.

Take `Cc1ccc(S(=O)(=O)N(C)c2ccc(C(=O)NCc3cccnc3)cc2)cc1`: the inhibition was 11.2%.

Take `CCOC(=O)C1=C(C)NC(C)=C(C(=O)OC)C1c1cccc(Cl)c1Cl` (stereo not drawn): the inhibition is 85.2% (active).

In the case of `O=C(O)c1ccc(/C=N/NC(=O)c2cc(-c3ccc4c5c(cccc35)CC4)n[nH]2)cc1`, the inhibition is 4%.

On to `CCc1nnc(NS(=O)(=O)c2ccc(NC(=S)NC(=O)/C=C/c3ccc(OC)cc3)cc2)s1`, for which the inhibition is 10.6%.

On to `O=C(Cn1cnc2ccccc2c1=O)Nc1cccc(-c2nnc3n2CCCCC3)c1`, for which the inhibition was -5.4%.

Turning to `COCCN=C1N[C@@H](c2ccccc2)C(C(=O)OC)=C(C)N1Cc1ccccc1`, the inhibition was 31.4%.

For `COc1ccc(CNC(=O)CCc2c(C)nc3cc(-c4ccccc4OC)nn3c2C)cc1`, the inhibition is 12.4%.

Regarding `Cn1c(CSCc2ccccc2Cl)n[nH]c1=S`, the inhibition is -17.8%.

Regarding `O=C(NCc1ccccc1Cl)c1ccc2c(c1)SC1=NS(=O)(=O)CCN12`, the inhibition is -9.3%.

As to `CCOC(=O)c1cc(C#N)c(Oc2cccc(C(F)(F)F)c2)nc1-c1ccccc1`, the inhibition was 10%.

With `O=C(NC1CCCN(c2ccc(C(F)(F)F)cn2)C1)c1cc(Cl)ccc1F` (stereo not drawn), the inhibition was 9.1%.

On to `Cc1cc(C)cc(NC2=C(N)C(=O)c3ccccc3C2=O)c1`, for which the inhibition is 6.8%.

For `Cc1nc2ccc(S(=O)(=O)N3CCCCC3)cc2s1`, the inhibition is -5.9%.

Turning to `CCCc1ccc(Oc2cn[nH]c2-c2ccc(O)c(C)c2O)cc1`, the inhibition was 20.9%.

In the case of `O=C(Nc1ccccc1Cl)c1cc[n+]([O-])cc1`, the inhibition is 10.9%.

Take `Cc1ccc(NC(=S)NNC(=O)c2c([N+](=O)[O-])c(C)nn2C)cc1`: the inhibition is -1.6%.

Regarding `Cc1ccc(OCC(=O)N2c3ccccc3NC(=O)C2(C)C)c([N+](=O)[O-])n1`, the inhibition is 6.9%.

As for `O=C(NCCCn1ccnc1)c1cc(C2CC2)on1`, the inhibition is -6.4%.

Consider `CCCN1Cc2cccc(C(=O)N3CCN(c4ccc(F)cc4)CC3)c2C1=O`, for which the inhibition was 2.2%.

As for `CSc1nsc(SC)c1NC(=O)N1CCCCC1`, the inhibition was 3.9%.

Regarding `Clc1ccc(-n2nnnc2-c2cnc(-c3ccncc3)nc2-c2cccs2)cc1`, the inhibition is 6.4%.

Take `O=C(NC(=S)NCCC1=CCCCC1)c1ccccc1Br`: the inhibition was 74.9% (active).

Regarding `CN(C)S(=O)(=O)c1ccc(N)c([N+](=O)[O-])c1`, the inhibition is 16.6%.

In the case of `CCN(CC1COc2ccccc2O1)C(=S)NCCCN(C)C` (stereo not drawn), the inhibition is 5.9%.

On to `O=C(CNC1CCCCC1)N1CCc2ccccc2C1`, for which the inhibition was -1.3%.

Consider `COC(CNC(=O)c1coc2nc3ccccc3nc12)OC`, for which the inhibition is -2.8%.

Turning to `COc1ccc(CCNC2=NCC(C)S2)cc1` (stereo not drawn), the inhibition is 6.5%.

Regarding `Cc1ccc(Cn2c(SCC(=O)Nc3cccc(C)n3)nc3c2c(=O)n(C)c(=O)n3C)cc1`, the inhibition is 4.3%.

With `Cc1ccc(/C=C2/NC(=O)N(Cc3ccccc3F)C2=O)o1`, the inhibition was -7.6%.

Regarding `O=C(Cn1c(=O)oc2ccccc21)N1CCCC1`, the inhibition is -1.8%.

For the compound `CNc1nc(NCc2ccccc2)c2ccccc2n1`, the inhibition was 5.4%.

As for `CCC(C)n1c(SCC(=O)NC(=O)c2cccn2C)nc2ccccc2c1=O` (stereo not drawn), the inhibition was 99.6% (active).

On to `O=C(Cn1ncn2c(cc3ccccc32)c1=O)NCCc1cccs1`, for which the inhibition is -4.4%.

`Cc1c(O)nc2sc3ccccc3n2c1=O`: the inhibition was -0.7%.

On to `CCCc1nnc2n1N=C(c1ccc(-c3cc(Cl)ccc3Cl)o1)CS2`, for which the inhibition is -0.8%.

For the compound `O=C(/C=C/c1cccc(Br)c1)NCC1CCCCC1`, the inhibition is -3.3%.

For the compound `CC(=O)c1ccc(NC(=O)COc2ccccc2C(=O)Nc2ccc(C)cn2)cc1`, the inhibition was 10%.

Regarding `COC(=O)C1=C(C)N(Cc2ccccc2)C(=O)/C1=C\c1ccco1`, the inhibition is 2.2%.

With `N#CCc1c(C#N)c(N)nc(Nc2ccccc2)c1C#N`, the inhibition was 1.4%.

Regarding `Cc1c(N=C2N=C(NC(=O)NC(C)(C)C)c3ccccc32)c(=O)n(-c2ccccc2)n1C`, the inhibition is 1.4%.

With `CC1NC(=S)N(C2CCCCC2)C1=O` (stereo not drawn), the inhibition is 2.5%.

With `COc1ccc(OC)c(-c2csc(N(CC3CCCO3)C(=O)C3CCCCC3)n2)c1` (stereo not drawn), the inhibition was 82.9% (active).

For the compound `COC(=O)c1c(NC(NC(=O)C(C)C)C(Cl)(Cl)Cl)sc2c1CCC2` (stereo not drawn), the inhibition is -7.5%.

Regarding `Cc1ccc(OCC(O)Cn2c(=N)n(Cc3ccccc3)c3ccccc32)cc1` (stereo not drawn), the inhibition is 13.1%.

As to `CCCNC(=O)c1nnsc1Sc1ccc(Cl)cc1`, the inhibition is -10.7%.

In the case of `O=C(O)c1cc(NC(=O)c2ccc(Cl)c([N+](=O)[O-])c2)cc(C(=O)O)c1`, the inhibition is 6.4%.

As to `COc1ccc(CN(CCC#N)C(=S)NC(=O)c2ccccc2)cc1`, the inhibition was 21.1%.

Turning to `Cc1ccc(NS(=O)(=O)c2cccc(C(=O)O)c2)cc1S(=O)(=O)N1CCCCC1`, the inhibition is 5.9%.

`Cc1nn(C(C)(C)C)c(OC(=O)c2ccc(Br)o2)c1Sc1ccccc1`: the inhibition was -4.1%.

For `CCC(=O)N1CCc2cc(Br)cc(S(=O)(=O)NCCN3CCCCC3C)c21` (stereo not drawn), the inhibition was 77.2% (active).

Regarding `O=C(Nc1ccccc1N1CCOCC1)c1cccc(NS(=O)(=O)c2ccc(F)c(F)c2)c1`, the inhibition was 2.6%.

On to `CC(=NCCc1ccccc1)C1=C(O)COC1=O`, for which the inhibition was 13.7%.

Consider `Cc1ccc(C(=O)Nc2ccccc2N2CCCC2)cc1`, for which the inhibition is -6.2%.

Consider `O=C(CSc1n[nH]c(-c2cc(Cl)ccc2Cl)n1)NCCN1C(=O)CSC1=O`, for which the inhibition is 2.2%.

On to `O=C(CCc1ccccc1Cl)NC1CCCN(c2ccc(C(F)(F)F)cn2)C1` (stereo not drawn), for which the inhibition was 5%.

Consider `CC1=Nc2cc(C(=O)NCCCOC(C)C)ccc2Sc2ccc(C)cc21`, for which the inhibition is 19.1%.
